Where “and” joins values, the source holds several entries; their conditions need not be identical. Equal entries are not always repeated. In all, about 350,000 compounds went through this assay and about 31,000 (8.9%) were called active. Where a call stands in place of a potency, no number is given. Another 15% or so got no clear call; they are omitted. The call rests on the fitted dose curve; in most records, active means well fitted inhibition curve with a large enough effect; inconclusive means small, poorly fitted or top-dose-only effect; inactive means no such curve, though single readings can be large or run the other way. Only a selection was taken, and actives are over-represented in it overall. More than one record can exist for a structure, and the calls need not agree.
These compounds were tested against Histone-lysine N-methyltransferase EHMT2 (Homo sapiens) (UniProt Q96KQ7) (assay: qHTS Assay for Inhibitors of Histone Lysine Methyltransferase G9a). Details: G9a H3K9 monomethylation, AlphaScreen, 2 h; series mostly up to 59 µM.
Summary of the method: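 AlphaScreen read-out: biotin-H3K9 peptide (500 nM) methylation by 20 nM enzyme with 20 uM SAM, 2 h at room temperature after 15 min compound preincubation; anti-monomethyl H3K9 antibody plus donor/acceptor beads, 10 min dark.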
Further: nearly all actives have a fitted effect of over 75% in size.
Potency means the concentration at half of the fitted maximal effect.

Histone-lysine N-methyltransferase EHMT2 (Homo sapiens), sequence (Q96KQ7 913-1193 limits assumed): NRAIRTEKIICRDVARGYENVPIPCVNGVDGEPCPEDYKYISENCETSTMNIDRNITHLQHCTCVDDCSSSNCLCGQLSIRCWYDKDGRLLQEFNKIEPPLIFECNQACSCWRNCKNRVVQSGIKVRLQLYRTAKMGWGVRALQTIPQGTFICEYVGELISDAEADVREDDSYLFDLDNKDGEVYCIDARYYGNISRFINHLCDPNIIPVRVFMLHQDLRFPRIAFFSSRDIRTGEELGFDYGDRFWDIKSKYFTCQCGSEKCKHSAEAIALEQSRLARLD

SMILES	Potency	activity, negative = inhibition
CC(C(=O)N1CCc2ccccc21)N(C)CC(=O)Nc1ccc(F)cc1 (centres undefined)	–	13.8% [at 12.7 µM] (inactive)
CC(=O)c1c(N)n(C)c(=O)n(C)c1=O	inactive	–
Oc1cc(O)c2c(c1)OC(c1ccc(O)c(O)c1)C(O)C2 (centres undefined)	2.51 µM (active)	–
C#CC(C)(CC)NC(=O)Cn1nnc(-c2ccc(OCc3c(F)cccc3Cl)cc2)n1 (centres undefined)	inactive	–
Cc1ccc(CCN2CC(C(=O)O)CC2=O)cc1 (centres undefined)	inactive	–
CCn1c2ccccc2c2nnc(SCC(=O)O)nc21	10 µM (active)	–
CCC1S/C(=N/N=C/c2ccco2)NC1=O (centres undefined)	inactive	–
COc1ccccc1CNC(=O)NCc1noc2ccc(C)cc12	inactive	–
O=C(Nc1cccc(S(=O)(=O)N2CCCCC2)c1)c1ccc2c(c1)OCO2	1 µM (active)	–
COc1cccc(NS(=O)(=O)c2ccc(-c3coc(C)n3)cc2)c1	inactive	–
O=C(Nc1cc(C(F)(F)F)ccc1Cl)c1nc2ccccc2nc1N1CCCCC1	inactive	–
COc1ccc2c(CC(=O)OCC(=O)Nc3ccccc3[N+](=O)[O-])coc2c1	11.2 µM (active)	–
O=C(c1cc(-c2ccc(O)cc2)on1)N1CCOCC1	inactive	–
Cc1ccc(Cn2ccc(NC(=O)c3cc(C(C)C)on3)n2)cc1	inactive	–
O=C(CN1C(=O)CCn2nc(-c3ccccc3)cc21)NCc1ccccc1	inactive	–
COC(=O)/C(NC(C)=O)=C(\C)c1ccc(Cl)cc1	inactive	–
Cc1ccc(N(CC(=O)NCC2CCCO2)C(=O)CNS(=O)(=O)c2ccc(Cl)cc2)cc1 (centres undefined)	1 µM (active)	–
COc1ccc(CN(C)C(=O)c2cc(-c3ccc(C)cc3C)nc3ccccc23)c(OC)c1OC	inactive	–
COc1ccccc1-c1nnc(NC(=O)c2cccc(N3C(=O)CCC3=O)c2)o1	1.41 µM (active)	–
CCOc1ccc(NC(=O)c2cc(C)nc3ccccc23)cc1	inactive	–
CCC(C)NC(=O)c1ccc(NC(=O)CC2SC(N3CCCCC3)=NC2=O)cc1 (centres undefined)	–	-0.745% [at 12.7 µM] (inactive)
COc1cccc(CNC(=O)CN2C(=O)CCc3cc(S(=O)(=O)N4CCOCC4)ccc32)c1	inactive	–

SMILES	Potency	activity, negative = inhibition
CCC(=O)N1CCc2cc(Br)cc(S(=O)(=O)CCC(=O)NCCc3ccc(OC)c(OC)c3)c21	inactive	–
Cc1cccc(Oc2c([N+](=O)[O-])c(=O)n(C)c3ccccc23)c1	44.7 µM (active)	–
O=C(NCCCc1ccccc1)c1ccc2c(c1)sc1nc(-c3ccc(F)cc3)cn12	inactive	–
CCCCNC(=O)CSc1nnc(-c2ccco2)n1C	inactive	–
Cc1c(C(=O)Nc2cccc(Cl)c2)oc2ccc(S(=O)(=O)N3CCOCC3)cc12	inactive	–
CCOC(=O)c1cc(-c2ccccc2C)n(Cc2cc(C)no2)n1	–	-5.1% [at 0.501 µM] (inactive)
O=C(COC(=O)c1ccccc1F)Nc1cc(S(=O)(=O)N2CCOCC2)ccc1N1CCCC1	35.5 µM (active)	–
CCCNC(=O)CCC(=O)N1Cc2ccccc2Oc2ncccc21	inactive	–
Brc1ccc(-c2nnc(-c3ccccc3)o2)o1	inactive	–
O=C(CCC(=O)N1CC2CCCN2c2ccccc21)NCc1ccccc1Cl (centres undefined)	inactive	–
NC(=O)NC(=O)C(OC(=O)CCNS(=O)(=O)c1ccccc1)c1ccccc1 (centres undefined)	inactive	–
COc1ccc(-c2nn3c(=O)cc(CN4CCN(C(=O)c5ccc(OC)c(OC)c5)CC4)nc3s2)cc1	inactive	–
COc1ccc(NC(=O)CN(C)CC(=O)Nc2cccc(C(F)(F)F)c2)cc1	–	6.72% [at 102 µM] (inactive)
Cc1ccc(CNC(=O)C(=O)c2cn(CC(=O)N3CCCC3)c3ccccc23)cc1	–	30.1% [at 102 µM] (inactive)
CC(=O)c1ccc(NC(=O)c2ccc(-n3cncn3)c([N+](=O)[O-])c2)cc1	inactive	–
COc1ccc(C(=O)/C=C/c2ccc(OC3CSC3)cc2)cc1	inactive	–
O=C1NC(c2ccccc2)Oc2ccccc21 (centres undefined)	–	23.8% [at 102 µM] (inactive)
Cc1nc2ccc(C(=O)N/N=C/c3ccc(O)cc3)cc2[nH]1	79.4 µM (active)	–
CC(C)Oc1ccc(S(=O)(=O)N2CCOCC2)cc1NC(=O)C1CSC2(C)CCC(=O)N12 (centres undefined)	44.7 µM (active)	–
COc1ccc(CNC(=O)CSCc2nc(-c3ccccc3F)oc2C)cc1	inactive	–
CCOc1ccc(NC(=O)CN2CCN(CC(=O)Nc3ccc(OC)cc3)CC2)cc1	inactive	–
COC(=O)c1ccc(NC(=O)CSc2nnc(C3CC3)n2C)cc1	–	18.2% [at 102 µM] (inactive)

SMILES	Potency	activity, negative = inhibition
O=C(c1ccccc1)c1cc(-c2ccccn2)c(N2CCOCC2)s1	inactive	–
COc1ccc(N2CCN(C(=O)CCc3nc(-c4ccc(C)cc4)no3)CC2)cc1	31.6 µM (active)	–
O=C(NCCc1c[nH]c2ccccc12)c1cc2ccccc2oc1=O	inactive	–
CCC(=O)N1CCc2cc(S(=O)(=O)NC(Cc3ccccc3)C(=O)NCc3ccc(C)cc3)ccc21 (centres undefined)	inactive	–
Cc1ccsc1-c1cc(C(=O)O)c2c(ccc3ccccc32)n1	inactive	–
O=C(Nc1nnc(-c2ccccc2F)s1)c1ccccc1F	–	-8.05% [at 102 µM] (inactive)
COCCn1c(C)cc(C(=O)COC(=O)CNC(=O)c2ccco2)c1C	inactive	–
O=C(NNC(=O)C1CCCC1)c1ccc(F)cc1	–	20.9% [at 102 µM] (inactive)
O=C(CCS(=O)(=O)c1ccc2c(c1)NC(=O)CS2)NCc1ccccc1Cl	inactive	–
COCCN1C(=O)C(=O)/C(=C(/O)c2ccc(S(=O)(=O)N3CCOCC3)cc2)C1c1ccc(OC)c(OC)c1 (centres undefined)	inactive	–
COc1ccc(NC(=O)CCNS(=O)(=O)c2ccc3c(c2)c(=O)n(C)c(=O)n3C)cc1OC	–	4.33% [at 102 µM] (inactive)
Cc1ccc(NC(=S)NCc2ccccc2Cl)c(C)c1	inactive	–
COc1ccc(Nc2cc(C(=O)NCCCN(C)c3ccccc3)c3ccccc3n2)c(OC)c1	7.94 µM (active)	–
Cn1nnnc1SCCCNCc1ccc(Cl)cc1	inactive	–
CO/N=C(\C(=O)N[C@@H]1C(=O)N2C(C(=O)O)=C(COC(C)=O)CS[C@H]12)c1csc(N)n1 (stereo in doubt)	inactive and 44.7 µM (active)	–
COc1ccc(S(=O)(=O)N2CCC(C(=O)NCCC(=O)NCc3cccc(OC)c3)CC2)cc1	inactive	–
COc1cc(OC)c(NC(=O)c2cc(S(=O)(=O)N3CCCC3)cn2C)cc1Cl	inactive	–
O=C(COc1ccc(Cl)cc1[N+](=O)[O-])N1CCCCC1	inactive	–
Cc1cc(C)cc(-n2c(SCC(=O)NCC3CCCO3)nc3c([nH]c4ccccc43)c2=O)c1 (centres undefined)	inactive	–
CC1CCN(c2nc3ccc(C(=O)N4CCN(c5ccccc5)CC4)cc3s2)CC1	inactive	–

Source: PubChem BioAssay AID504332 (National Center for Advancing Translational Sciences (NCATS), 2011)
